Source: PubChem
Compounds with a hit are over-represented: about 3.5% of the library has one in this group of screens.
rCAG binder: binds r(CAG) RNA repeats | r(CAG) RNA repeat, TO-PRO-1 dye displacement fluorescence | inhibition, % at 3 µM | hit rate 1.3% among 370,000;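 active = inhibition above the plate cutoff, the mean of all test compounds on that plate plus 3 SD, cut at about 35% in these data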;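 note: 0% = DMSO alone and 100% = 100 µM mitoxantrone as full dye displacement; higher means more dye released from RNA so lower well fluorescence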
MBD2 DNA inh: inhibitors of human MBD2 binding to methylated oligonucleotide | Q9UBB5 | TR-FRET | inhibition, % at 4.4 µM | hit rate 0.31% among 370,000 | AID 686964; in the data active = inhibition above about 13%
Target sequence (Q9UBB5 whole entry, looked up): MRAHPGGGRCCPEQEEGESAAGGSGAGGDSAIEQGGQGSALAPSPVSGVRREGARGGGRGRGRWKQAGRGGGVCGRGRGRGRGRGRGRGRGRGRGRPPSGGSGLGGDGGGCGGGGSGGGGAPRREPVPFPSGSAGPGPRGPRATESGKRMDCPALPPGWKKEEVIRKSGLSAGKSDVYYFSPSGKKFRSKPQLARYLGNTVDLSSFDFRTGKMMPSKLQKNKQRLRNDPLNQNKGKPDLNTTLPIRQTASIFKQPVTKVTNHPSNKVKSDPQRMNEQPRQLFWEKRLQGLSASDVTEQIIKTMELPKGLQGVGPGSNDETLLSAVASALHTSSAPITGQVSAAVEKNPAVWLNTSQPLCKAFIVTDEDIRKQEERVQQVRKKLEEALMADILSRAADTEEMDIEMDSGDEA
DNMT1 inh: blocks human DNA methyltransferase DNMT1 | inhibition (reported as % activation of signal), % at 10 µM | hit rate 0.83% among 360,000 | AID 588458 | P26358 | DNMT1 molecular beacon, Hinp1I cleavage, fluorescence; in the data active = inhibition above about 50%
LEDGF integ inh: blocks HIV-1 LEDGF/p75-dependent DNA integration | hit rate 0.64% among 370,000 | TR-FRET IN-LEDGF/p75 DNA integration, Eu/Cy5 | inhibition, % at 3.7 µM;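 active = inhibition above the screen-wide mean plus 3 SD, cut at about 13% in these data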;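 note: signal is the Cy5 over europium emission ratio at 671 and 618 nm; 0% = plate median of compound wells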
PG9 binder: PG9 antibody binding by small molecule. TR-FRET gp120-PG9 antibody binding. inhibition, % at 6.7 µM. hit rate 0.43% among 360,000; in the data active = inhibition above about 8.5%
UHRF1 binding: human UHRF1 methylated DNA binding inhibitors; inhibition, % at 4.4 µM; Q96T88; UHRF1 binding to methylated oligo, TR-FRET; hit rate 0.75% among 370,000; in the data active = inhibition above about 21%;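 note: UHRF1 SRA domain binding a hemimethylated CpG hairpin DNA probe; 0% = median of test compound wells and 100% = reference inhibitor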
Active calls of the source: *; x = no result shown.

SMILES | rCAG binder | MBD2 DNA inh | DNMT1 inh | LEDGF integ inh | PG9 binder | UHRF1 binding
O=C(COC(=O)c1ccc([N+](=O)[O-])o1)Nc1nc2ccccc2s1 | 6 | -1 | -12 | 1 | -2 | 29*
COC(=O)c1ccc2nc(-c3ccc(OC)c(OC)c3)c(Cc3ccsc3)n2c1 | 17 | 9 | -15 | 6 | -1 | 19
CCCCCCCC(=O)Nc1cc(C(=O)NCCC)ccc1N1CCC2(CC1)CC(c1ccccc1)=NO2 | 8 | 12 | -7 | 6 | 0 | 21*
Cc1ccc(S(=O)(=O)NC(=O)C2(C)CCN2C(=O)Cc2ccc(Cl)cc2Cl)cc1 (stereo not given) | 22 | -4 | 7 | -3 | -1 | 1
COc1ccc(-n2c(N)c(C(=O)NCc3ccco3)c3nc4ccccc4nc32)cc1OC | 9 | -1 | -9 | 4 | -2 | 47*
CN1CCN(C(=O)OC2CC3CC2[C@H]2CCCCN2C3=O)CC1 (stereo not given in full) | 1 | 2 | x | 1 | 0 | 21*
COC(=O)[C@]12C[C@H](CC(=O)NCC34CC5CC(CC(C5)C3)C4)C(=O)N(Cc3cccc4ccccc34)C1=C[C@H](C(C)C)O[C@@H]2C1CC1 | 9 | 1 | x | 0 | x | 4
COC(=O)Nc1ccc2c(c1)ncn2C1CCCCC1 | -3 | 1 | 2 | -2 | -1 | 1
COc1cccc(N=Nc2c(=O)[nH]n3c(=O)cc(C)[nH]c23)c1 | 4 | -16 | -3 | 0 | -11 | -6
O=C(COc1ccc2ccccc2c1)Nc1cccc(C(=O)Nc2ccccc2C(=O)O)c1 | 83* | -3 | -22 | 1 | -3 | -4
O=C(Nc1ccc(Cl)cc1)c1cc(S(=O)(=O)Nc2ccccn2)ccc1Cl | 15 | 4 | -1 | -8 | -1 | 4
C=CCOc1ccccc1/C=c1\sc2nc(=O)c(C)nn2c1=O | x | x | 53* | x | x | x
COc1cc(C=NNc2ccccc2)ccc1OC(=O)c1ccccc1 | 4 | 4 | -13 | 6 | -1 | 13
CCCCN(C=O)c1c(CC)nc2ccc(C(=O)NCc3ccc4c(c3)OCO4)cn12 | 3 | 0 | -3 | 4 | 2 | 4
O=C(Nc1cccc(F)c1)C1CCN(C(=O)c2ccco2)CC1 | 3 | 1 | 0 | 10 | -1 | -2
CCC1(c2ccccc2)NC(=O)N(CC(=O)Nc2cc(S(=O)(=O)N3CCOCC3)ccc2OC(C)C)C1=O (stereo not given) | 2 | 7 | -3 | -2 | 2 | -8
COC(=O)c1ccc2nc(-c3cccc(Br)c3)c(Cc3ccsc3)n2c1 | 23 | 8 | 3 | 2 | -1 | 21*
CCOC(=O)NC(=S)c1ccc[nH]1 | 3 | -3 | -1 | 1 | -5 | 23*
CCCC(=O)Nc1cc(S(=O)(=O)N2CCCCC2)ccc1N1CCOCC1 | 1 | 4 | 0 | 4 | 0 | 21*
COC(=O)c1ccc2nc(-c3cccc(Br)c3)c(Cc3cccc(Cl)c3)n2c1 | 17 | 6 | x | -1 | 0 | 13
C/C(=N\Nc1ccc(C(=O)O)cc1)c1ccc(Br)cc1 | 11 | 8 | 43 | 0 | -2 | 22*
COc1ccc(-c2nc3ccc(C)cn3c2Cc2ccsc2)cc1OC | 5 | 10 | -3 | -3 | -1 | 22*
CCOc1ccc(S(=O)(=O)NCCC(=O)NC(C)CCc2ccccc2)cc1 (stereo not given) | -5 | 2 | -1 | 1 | -1 | 0
COc1ccc(C[N+]2=C(N)NC3=C4CCCCC4n4c(=O)n(-c5ccccc5)c(=O)n4C3C2)c(OC)c1 (stereo not given) | 16 | 3 | x | 0 | x | 0
O=C(O)Cc1cccc(=O)c(O)c1C(=O)O | x | x | 86* | x | x | x
SMILES | rCAG binder | MBD2 DNA inh | DNMT1 inh | LEDGF integ inh | PG9 binder | UHRF1 binding
O=C(Nc1cccc(S(=O)(=O)N2CCCC2)c1)c1ccncc1 | 2 | 8 | 0 | -1 | 0 | 1
O=C(c1ccc(F)cc1)C1CCN(C(=O)c2ccncc2)CC1 | 1 | -6 | 10 | 0 | -1 | 80*
Cc1cccc(NC(=O)COc2ccc3oc4c(c3c2)CCCC4)n1 | -4 | 1 | -3 | 1 | 0 | 73*
CC(C)C[C@@H](CNCC(=O)[C@H](CC(C)C)NC(=O)c1[nH]cnc1C(=O)N[C@@H](C)CN)NC(=O)c1nc[nH]c1C(=O)N[C@@H](C)C(=O)O | -2 | 3 | 8 | 1 | 1 | 23*
O=C(Nc1ccc(Br)cc1)C1Cc2ccccc2O/C1=N\O (stereo not given) | 1 | 4 | 1 | 2 | 0 | 0
CC(C)n1c2ccccc2c2cc([N+](=O)[O-])ccc21 | 1 | 6 | -2 | 1 | 1 | -3
NC(=O)N[C@@H](Cc1c[nH]c2ccccc12)C(=O)OCC(=O)N1CCCCC1 | -2 | 2 | 10 | -5 | 0 | 24*
CC1=CC2=NC(=O)C(c3ccccc3)C(=O)N2C=C1 (stereo not given) | 0 | 6 | 0 | 2 | -1 | 15
C[C@@H]1CN([C@H](C)CO)C(=O)c2cc(C#CC3CCCCC3)cnc2O[C@H]1CN(C)Cc1cccnc1 | 1 | 9 | 10 | 3 | -1 | 23*
CN(Cc1ccccc1)c1nc(-c2cccc([N+](=O)[O-])c2)nc2ccccc12 | 4 | 3 | 0 | -2 | 0 | 23*
O=C(OCC(=O)N1CCN(C(=O)c2ccco2)CC1)c1cccc(S(=O)(=O)N2CCc3ccccc32)c1 | -3 | -2 | 0 | 0 | -3 | 21*
CC(C)(C)OC(=O)C[C@H]1C/C=C\C[C@H](CC(=O)NCCO)C(=O)NCCOC1=O | -4 | 2 | 7 | 0 | -1 | -1
CC(=O)Nc1ccc(NC(=O)C(C)OC(=O)c2ccc3c(c2)OCCO3)cc1 (stereo not given) | 1 | 3 | 2 | 4 | 0 | 2
CCN(CC)c1ccc(NC(=O)Cn2ncc3c(C)n(Cc4ccccc4F)c(C)c3c2=O)c(C)c1 | 2 | 0 | 60* | -7 | -1 | 1
CCC(=O)Nc1nnc(-c2ccncc2)s1 | 1 | 2 | 10 | -2 | 0 | -6
O=C(O)C1Nc2c(O)cc(Cl)c([N+](=O)[O-])c2C2C=CCC12 (stereo not given) | 101* | 63* | 89* | 72* | -6 | 93*
COc1ccc2c(c1)CN1C(=O)N(Cc3ccc(F)cc3)S(=O)(=O)CC21 (stereo not given) | 3 | -1 | x | 0 | x | -1
COc1ccc(N2CCN(C(=O)c3oc4ccccc4c3NC(=O)Cc3cccc(OC)c3)CC2)cc1 | 0 | 4 | -5 | 4 | -1 | 24*
CCOc1ccc(NC2=CC(=O)C(=O)c3ccccc32)cc1 | 7 | -26 | 31 | 23* | -22 | -8
O=C(O)c1cc([N+](=O)[O-])ccc1NCc1ccccc1 | 11 | 2 | 2 | 0 | 2 | -3
COc1ccc(/C=N/N2CCN(Cc3ccc(C)cc3)CC2)cc1Br | -5 | 1 | -1 | -4 | -1 | 1
